Laboratory results published in PubChem BioAssay (NCATS).
Inconclusive results are not listed. Active and inactive are the calls of the source. Unless noted, the call rests on the fitted dose curve; in most records, active means well fitted curve in the direction sought with a large enough effect; inconclusive means small, poorly fitted or top-dose-only effect, or another doubt; inactive means no such curve, though single readings can be large; an effect the other way counts as inactive or inconclusive.

What was measured:
[1] = target: Cytochrome P450 1A2 (Homo sapiens) (UniProt P05177); experiment: p450-cyp1a2 (AID 410; calls by dose curve;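 further: -100% = full effect of reference inhibitor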)
Outline: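 20nM CYP1A2, 100uM Luciferin-ME (=Km), 100mM KPO4; cpd 10 min RT; +NADPH regen, 60 min RT; stop/detect 20 min; luminescence. Normalized to furafylline 57 uM = full inhibition.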

[2] = NFAT Signaling Pathway (AID 444; active means well fitted curve in either direction with a large enough effect, not every such curve was filed as active;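 further: carbachol stimulus at about its EC50 of 1 µM final; on the % scale 0 is the no-effect control and ±100 the full control effect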); conditions: Jurkat NFAT-bla M1, carbachol, beta-lactamase ratio, 5 h; at 17.2 µM (top of the series) unless noted
Outline: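 Jurkat cells carrying an NFAT-driven β-lactamase reporter and co-transfected muscarinic M1 receptor were treated with compound plus carbachol (1 uM final, an EC50 level) for 5 h at 37 °C. CCF4 loading followed for 1 h at RT; 460/530 nm ratio gave %activity.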

[3] = Stat Signaling Pathway (AID 446; active means well fitted curve in either direction with a large enough effect, not every such curve was filed as active;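 further: ME-180 cervical cancer cells given 40 pM IL-6 alongside compound; SIE-controlled beta-lactamase reporter measured as 460/530 nm FRET emission ratio; on the % scale 0 is the no-effect control and ±100 the full control effect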); conditions: ME-180 (cervical carcinoma) SIE beta-lactamase reporter, IL-6 stimulated, 5 h
Outline: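 Overnight-plated ME-180 cells bearing a STAT Inducible Element beta-lactamase reporter; 5 h co-exposure to compound and 40 pM IL-6; values normalized to 300 pM IL-6 and 125 nM JAK inhibitor controls.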

[4] = target: Glucocorticoid receptor (Homo sapiens) (UniProt P04150); experiment: GR-GFP Redistribution (AID 450;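 active means compounds whose dose series gives a full or clear partial fitted curve of increased nuclear translocation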; further: potency means the concentration at half of the fitted maximal effect)
[5] = target: Glucocorticoid receptor (Homo sapiens) (UniProt P04150); experiment: GR-EFC Redistribution (AID 451; calls by dose curve; further: potency means the concentration at half of the fitted maximal effect); conditions: CHO-K1 GR-EFC translocation, beta-gal luminescence, 2 h
Outline: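 CHO-K1 cells stably expressing nuclear-localized β-gal enzyme acceptor and GR fused C-terminally to the enzyme donor fragment; ligand-driven nuclear translocation restores β-gal by complementation. Compounds titrated up to 46 uM final, 2 h at 37 °C; luminescence read.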

[6] = target: Mitogen-activated protein kinase 10 (Mus musculus) (UniProt Q61831); experiment: JNK3 AlphaScreen Assay (AID 530; active means well fitted curve in either direction with a large enough effect, not every such curve was filed as active;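 further: kinase came from lysate of stimulated human HepG2 cells; signal reports phosphorylation of biotinylated GST-cJun 1-79 at Ser73 with 10 µM ATP; on the % scale 0 is the no-effect control and ±100 the full control effect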)
Outline: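 Biotinylated GST-cJun(1-79) served as substrate for JNK3 in HepG2 lysates stimulated with IL-1beta and TNF-alpha. ATP was 10 uM final, pH 7.6. Ser73 phosphorylation was quantified by AlphaScreen (680 nm excitation).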

[7] = target: Guanine nucleotide-binding protein G(i) subunit alpha-1 (Homo sapiens) (UniProt P63096); experiment: qHTS Assay for Inhibitors of RGS12 GoLoco Motif Activity (Green Fluorophore) (AID 879);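 further: 0% = labeled peptide with Gαi1 and full inhibition = labeled peptide alone without protein; negative values mean loss of peptide binding seen as reduced polarization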
Outline: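 A drop in FITC polarization marked displacement of the FITC-tagged RGS12 GoLoco peptide (10 nM) from Gαi1 (50 nM). Compounds were incubated 10 min at room temperature in Tris pH 7.5 buffer containing 150 mM NaCl, 0.1 mM GDP and 0.05% NP40; unlabeled peptide titration served as control.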

[8] = target: Cytochrome P450 2C9 (Homo sapiens) (UniProt P11712); experiment: qHTS Assay for Inhibitors and Substrates of Cytochrome P450 2C9 (AID 883); further: nearly all actives have a fitted effect of over 60% in size; further: potency means the concentration at half of the fitted maximal effect
Outline: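 Human CYP2C9 (10nM) hydroxylated Luciferin-H (100uM, at its KM) to luciferin in 25mM KPO4. Compound was preincubated 10 min at 37C, then NADPH regeneration started a 60 min reaction at 37C. Luminescence was read after detection reagent, normalized to 57uM sulphaphenazole.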

[9] = target: Cytochrome P450 2D6 (Homo sapiens) (UniProt P10635); experiment: qHTS Assay for Inhibitors and Substrates of Cytochrome P450 2D6 (AID 891);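 further: luciferin methyl ether substrate demethylated by CYP2D6 with NADPH regeneration; on the % scale 0 is the no-effect control and ±100 the full control effect; nearly all actives have a fitted effect of over 60% in size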
Outline: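 Luminescent read-out of luciferin formed by 5 nM human CYP2D6 demethylating 30 uM Luciferin-ME EGE (Km level) over 60 min at room temperature after NADPH regeneration addition. Data normalized to full inhibition by 1.43 uM quinidine.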

[10] = target: Cytochrome P450 2C19 (Homo sapiens) (UniProt P33261); experiment: qHTS Assay for Inhibitors and Substrates of Cytochrome P450 2C19 (AID 899); further: on the % scale 0 is the no-effect control and ±100 the full control effect; nearly all actives have a fitted effect of over 60% in size
Outline: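 Human CYP2C19 (5nM) with Luciferin-H EGE at 10uM (its KM) in 50mM KPO4 was preincubated with compound for 10 min at 37C. NADPH regeneration started a 60 min 37C reaction. Luciferin was read by luminescence, normalized to 57uM ketoconazole.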

[11] = target: Muscarinic acetylcholine receptor M1 (Rattus norvegicus) (UniProt P08482); experiment: qHTS Assay for Antagonists of Acetylcholine Muscarinic M1 Receptor: Measurement of IP-One Response (AID 944); further: nearly all actives have a fitted effect of over 75% in size
Outline: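 Read-out: HTRF competition between d2-IP1 and Eu-cryptate anti-IP1 antibody, emission 620 and 665 nm. Stimulus was carbachol, EC80 (200 nM), for 30 min in M1-CHO cells (rat receptor), after 10 min compound pre-treatment.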

[12] = target: Pyruvate kinase (Leishmania mexicana) (UniProt Q27686); experiment: qHTS Validation Assay for Inhibitors of Leishmania Mexicana Pyruvate Kinase (AID 945);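 further: 0% = DMSO only neutral control wells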
Outline: (§1)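 LmPYK E451W 0.2 nM; 0.5 mM PEP, 0.1 mM ADP, 7 mM MgCl2, 50 mM KCl, imidazole pH 7.2, 0.01% Tween 20, 0.05% BSA; 1 h RT; PKLight luminescence; DMSO-normalized.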

[13] = target: Pyruvate kinase PKM (Homo sapiens) (UniProt P14618); experiment: qHTS Assay for Inhibitors of Human Muscle Pyruvate Kinase (AID 958)
Outline: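 Luminescence from a luciferase ATP-detection/stop reagent reported PKM2 activity. Reactions contained 0.1 nM purified human enzyme, 0.5 mM PEP, 0.1 mM ADP and 7 mM MgCl2 at pH 7.2, run 1 h at RT.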

[14] = target: Pyruvate kinase (Leishmania mexicana) (UniProt Q27686); experiment: qHTS Validation Assay for Activators of Leishmania Mexicana Pyruvate Kinase (AID 959)
Outline: as §1

[15] = target: Alpha-galactosidase A (Homo sapiens) (UniProt P06280); experiment: Counterscreen for Glucocerebrosidase Inhibitors: qHTS Assay for Human alpha-Galactosidase at pH 4.5 (AID 992); further: 0% is about no effect
Outline: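 Each compound is preincubated briefly with 2 nM enzyme before substrate addition (80 uM); plates then sit 20 min at ambient temperature, are quenched with 1M NaOH/1M glycine, and read fluorometrically.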

[16] = target: alpha-glucosidase (Oryza sativa, rice) (UniProt Q653V4); experiment: Counterscreen for Glucocerebrosidase Inhibitors: qHTS Assay for Rice alpha-Glucosidase at pH 5.0 (AID 997);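 further: 0% = full activity with enzyme and -100% = basal without enzyme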
Outline: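 Endpoint fluorogenic assay at pH 5.0: compounds (0.7 nM to 77 uM) titrated against 4 nM rice enzyme and 400 uM 4-MU-alpha-glucoside for 20 min at room temperature; NaOH/glycine stop, read ex 365/em 440 nm, Hill-fitted AC50.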

[17] = target: 3',5'-cyclic-AMP phosphodiesterase 4B (Homo sapiens) (UniProt Q07343); experiment: qHTS Assay for Inhibitors of PDE-IV (AID 607; active means well fitted activation curve with a large enough effect in the main read-out, with a control signal flat, not every such curve was filed as active; further: % of control where 0% means no effect)
Outline: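 Live HEK293 cells with a modified cyclic nucleotide-gated (CNG) channel report intracellular cAMP via membrane-potential dye fluorescence (ex 535/em 590 nm). Endogenous PDE-IV was targeted. Compounds were tested at up to 22.9 uM final; RO 20-1724 100 uM served as control.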

[18] = target: Cytochrome P450 3A4 (Homo sapiens) (UniProt P08684); experiment: qHTS Assay for Activators of Cytochrome P450 3A4 (AID 885); further: nearly all actives have a fitted effect of over 65% in size
Outline: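 Using 20nM recombinant human CYP3A4 in potassium phosphate (200mM), substrate Luciferin-PPXE at 25uM, luminescent luciferin detection followed a 60-min RT NADPH reaction; data scaled to 57 uM ketoconazole.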

[19] = qHTS Assay for Identification of Small Molecule Antagonists for NFkB Signaling Pathway (AID 895; active means well fitted inhibition curve with a large enough effect in the signal ratio, with a control signal flat, not every such curve was filed as active; the % refers to the signal ratio; further: on the % scale 0 is the no-effect control and ±100 the full control effect)
Outline: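 NFkB-bla ME-180 cervical carcinoma cells with beta-lactamase reporter under NFkB response element; compounds added, then TNF alpha at 10 pM final (EC50), 5 h at 37 C. LiveBLAzer substrate 2 h, room temperature; emission 460/530 nm at 405 nm excitation.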

[20] = target: Pyruvate kinase PKM (Homo sapiens) (UniProt P14618); experiment: qHTS Assay for Activators of Human Muscle Pyruvate Kinase (AID 954; active means well fitted curve in the direction sought with a large enough effect, not every such curve was filed as active;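 further: 0% = uninhibited enzyme and -100% = no enzyme or full thiadiazolimine inhibition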)
Outline: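 Screening used highly purified human pyruvate kinase M2 under submaximal activity, with PEP at its Km and ADP below Km. After an hour at room temperature, ATP was read by luciferase luminescence.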

Pyruvate kinase (Leishmania mexicana), sequence (Q27686 2-499 E452W): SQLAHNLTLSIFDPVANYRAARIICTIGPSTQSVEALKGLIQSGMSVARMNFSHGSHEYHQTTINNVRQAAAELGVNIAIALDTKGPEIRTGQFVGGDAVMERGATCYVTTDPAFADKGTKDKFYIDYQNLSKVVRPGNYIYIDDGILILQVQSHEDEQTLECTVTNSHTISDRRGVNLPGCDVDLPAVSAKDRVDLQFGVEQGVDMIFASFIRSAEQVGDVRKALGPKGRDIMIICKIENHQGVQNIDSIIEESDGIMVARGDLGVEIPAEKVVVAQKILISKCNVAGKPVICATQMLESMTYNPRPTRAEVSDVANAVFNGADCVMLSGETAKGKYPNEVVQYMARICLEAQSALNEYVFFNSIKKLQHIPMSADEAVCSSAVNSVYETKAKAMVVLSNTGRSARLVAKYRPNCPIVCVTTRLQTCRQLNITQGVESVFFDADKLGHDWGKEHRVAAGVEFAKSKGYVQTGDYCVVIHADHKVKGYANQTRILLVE
Cytochrome P450 1A2 (Homo sapiens), sequence (P05177 whole entry, looked up): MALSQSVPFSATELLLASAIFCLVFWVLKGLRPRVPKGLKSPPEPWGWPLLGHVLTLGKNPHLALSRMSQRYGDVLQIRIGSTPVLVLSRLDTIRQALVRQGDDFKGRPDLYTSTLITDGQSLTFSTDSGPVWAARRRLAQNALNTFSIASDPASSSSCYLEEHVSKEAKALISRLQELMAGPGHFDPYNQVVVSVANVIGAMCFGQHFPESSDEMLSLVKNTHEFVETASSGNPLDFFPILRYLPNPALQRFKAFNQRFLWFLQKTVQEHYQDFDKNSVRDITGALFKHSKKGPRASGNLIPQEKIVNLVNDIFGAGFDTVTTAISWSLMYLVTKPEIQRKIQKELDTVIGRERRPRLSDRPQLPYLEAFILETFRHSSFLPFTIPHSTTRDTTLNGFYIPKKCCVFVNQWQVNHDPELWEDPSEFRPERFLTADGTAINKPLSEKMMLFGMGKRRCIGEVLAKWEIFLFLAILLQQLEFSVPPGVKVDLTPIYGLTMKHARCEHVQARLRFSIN
Muscarinic acetylcholine receptor M1 (Rattus norvegicus), sequence (P08482 whole entry, looked up): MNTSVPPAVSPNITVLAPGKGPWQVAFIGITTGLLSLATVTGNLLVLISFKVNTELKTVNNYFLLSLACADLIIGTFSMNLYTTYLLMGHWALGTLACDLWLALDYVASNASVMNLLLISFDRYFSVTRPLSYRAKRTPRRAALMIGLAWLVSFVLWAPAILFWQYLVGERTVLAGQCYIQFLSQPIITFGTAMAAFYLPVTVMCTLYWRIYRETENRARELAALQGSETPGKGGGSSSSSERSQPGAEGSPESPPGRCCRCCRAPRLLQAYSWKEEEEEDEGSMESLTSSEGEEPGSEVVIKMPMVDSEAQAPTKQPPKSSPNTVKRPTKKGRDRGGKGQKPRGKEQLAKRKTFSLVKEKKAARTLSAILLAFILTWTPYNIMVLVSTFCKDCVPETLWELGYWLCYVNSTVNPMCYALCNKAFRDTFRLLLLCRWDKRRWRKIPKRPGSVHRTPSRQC
Pyruvate kinase PKM (Homo sapiens), sequence (P14618 whole entry, looked up): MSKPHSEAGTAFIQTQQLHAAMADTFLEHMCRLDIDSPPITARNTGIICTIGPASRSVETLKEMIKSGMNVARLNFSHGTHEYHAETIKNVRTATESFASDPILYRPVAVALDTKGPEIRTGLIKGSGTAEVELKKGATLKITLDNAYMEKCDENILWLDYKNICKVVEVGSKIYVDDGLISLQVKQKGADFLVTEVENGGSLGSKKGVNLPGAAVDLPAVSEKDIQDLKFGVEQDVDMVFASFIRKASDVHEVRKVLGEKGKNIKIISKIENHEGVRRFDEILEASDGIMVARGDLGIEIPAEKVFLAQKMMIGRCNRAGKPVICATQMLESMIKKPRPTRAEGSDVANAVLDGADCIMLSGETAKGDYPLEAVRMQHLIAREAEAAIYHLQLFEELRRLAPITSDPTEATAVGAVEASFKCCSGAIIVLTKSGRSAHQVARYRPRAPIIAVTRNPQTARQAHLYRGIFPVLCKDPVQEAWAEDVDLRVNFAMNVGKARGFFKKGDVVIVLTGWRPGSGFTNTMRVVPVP
3',5'-cyclic-AMP phosphodiesterase 4B (Homo sapiens), sequence (Q07343 whole entry, looked up): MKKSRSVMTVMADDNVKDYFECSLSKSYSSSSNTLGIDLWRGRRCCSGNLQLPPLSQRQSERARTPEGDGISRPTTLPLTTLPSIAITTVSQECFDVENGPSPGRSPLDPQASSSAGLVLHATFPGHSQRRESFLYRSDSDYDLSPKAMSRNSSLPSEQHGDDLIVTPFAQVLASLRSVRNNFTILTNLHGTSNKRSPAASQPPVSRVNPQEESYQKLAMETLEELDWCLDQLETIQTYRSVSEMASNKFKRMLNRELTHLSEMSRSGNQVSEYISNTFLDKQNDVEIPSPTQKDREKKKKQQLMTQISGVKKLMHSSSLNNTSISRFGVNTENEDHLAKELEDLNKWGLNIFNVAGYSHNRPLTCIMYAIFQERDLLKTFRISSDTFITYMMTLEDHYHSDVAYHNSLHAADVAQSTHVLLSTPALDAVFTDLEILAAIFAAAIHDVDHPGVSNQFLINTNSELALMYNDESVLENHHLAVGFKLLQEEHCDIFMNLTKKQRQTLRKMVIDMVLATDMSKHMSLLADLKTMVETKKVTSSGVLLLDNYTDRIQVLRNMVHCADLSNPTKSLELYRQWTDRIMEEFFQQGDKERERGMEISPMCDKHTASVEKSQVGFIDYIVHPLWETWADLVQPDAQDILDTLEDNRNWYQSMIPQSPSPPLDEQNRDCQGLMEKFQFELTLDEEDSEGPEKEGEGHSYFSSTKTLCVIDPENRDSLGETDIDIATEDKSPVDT
Glucocorticoid receptor (Homo sapiens), sequence (P04150 whole entry, looked up, the tested form may be a part): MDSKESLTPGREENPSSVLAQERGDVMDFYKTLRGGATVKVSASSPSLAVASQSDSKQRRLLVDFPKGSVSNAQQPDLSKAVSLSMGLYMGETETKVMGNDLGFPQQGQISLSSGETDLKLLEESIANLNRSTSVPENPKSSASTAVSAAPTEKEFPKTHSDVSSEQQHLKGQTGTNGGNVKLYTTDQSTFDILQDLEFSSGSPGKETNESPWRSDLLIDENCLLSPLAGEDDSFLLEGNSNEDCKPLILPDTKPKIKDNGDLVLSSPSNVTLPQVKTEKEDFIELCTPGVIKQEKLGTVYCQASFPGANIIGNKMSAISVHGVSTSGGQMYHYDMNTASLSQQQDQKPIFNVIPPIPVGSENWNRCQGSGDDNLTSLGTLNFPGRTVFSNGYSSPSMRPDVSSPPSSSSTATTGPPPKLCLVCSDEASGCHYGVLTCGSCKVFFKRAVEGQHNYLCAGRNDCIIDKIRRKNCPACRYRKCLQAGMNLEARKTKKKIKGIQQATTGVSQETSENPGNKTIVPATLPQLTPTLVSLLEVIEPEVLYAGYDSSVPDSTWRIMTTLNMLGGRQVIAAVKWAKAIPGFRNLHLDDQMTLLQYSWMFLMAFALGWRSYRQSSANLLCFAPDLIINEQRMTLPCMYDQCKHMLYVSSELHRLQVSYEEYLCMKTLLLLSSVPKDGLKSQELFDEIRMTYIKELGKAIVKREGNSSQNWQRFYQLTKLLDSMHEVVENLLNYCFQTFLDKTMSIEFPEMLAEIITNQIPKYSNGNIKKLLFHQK
Alpha-galactosidase A (Homo sapiens), sequence (P06280 whole entry, looked up): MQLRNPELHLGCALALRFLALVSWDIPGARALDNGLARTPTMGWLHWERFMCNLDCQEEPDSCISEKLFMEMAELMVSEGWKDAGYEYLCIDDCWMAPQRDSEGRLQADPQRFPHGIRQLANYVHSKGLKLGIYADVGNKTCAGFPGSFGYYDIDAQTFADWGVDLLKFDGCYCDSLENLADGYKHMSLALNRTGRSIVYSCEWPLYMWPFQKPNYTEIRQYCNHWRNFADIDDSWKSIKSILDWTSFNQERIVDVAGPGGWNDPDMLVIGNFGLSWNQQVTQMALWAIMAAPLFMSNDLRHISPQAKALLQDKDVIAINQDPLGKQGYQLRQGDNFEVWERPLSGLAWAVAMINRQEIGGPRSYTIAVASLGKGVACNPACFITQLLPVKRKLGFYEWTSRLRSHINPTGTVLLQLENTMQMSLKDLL
Cytochrome P450 2C9 (Homo sapiens), sequence (P11712 whole entry, looked up): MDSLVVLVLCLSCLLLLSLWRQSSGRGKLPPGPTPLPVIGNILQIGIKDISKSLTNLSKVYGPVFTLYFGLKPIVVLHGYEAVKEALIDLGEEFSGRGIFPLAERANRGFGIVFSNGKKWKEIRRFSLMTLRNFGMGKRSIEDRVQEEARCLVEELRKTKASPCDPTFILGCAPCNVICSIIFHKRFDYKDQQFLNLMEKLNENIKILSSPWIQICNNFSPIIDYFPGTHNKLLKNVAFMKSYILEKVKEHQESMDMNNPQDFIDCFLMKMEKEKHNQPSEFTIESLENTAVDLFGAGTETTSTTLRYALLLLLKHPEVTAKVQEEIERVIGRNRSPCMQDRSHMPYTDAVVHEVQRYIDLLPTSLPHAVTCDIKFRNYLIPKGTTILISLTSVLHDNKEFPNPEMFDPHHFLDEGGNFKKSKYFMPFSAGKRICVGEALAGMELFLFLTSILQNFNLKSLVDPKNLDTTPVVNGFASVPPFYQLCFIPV
Cytochrome P450 2C19 (Homo sapiens), sequence (P33261 whole entry, looked up): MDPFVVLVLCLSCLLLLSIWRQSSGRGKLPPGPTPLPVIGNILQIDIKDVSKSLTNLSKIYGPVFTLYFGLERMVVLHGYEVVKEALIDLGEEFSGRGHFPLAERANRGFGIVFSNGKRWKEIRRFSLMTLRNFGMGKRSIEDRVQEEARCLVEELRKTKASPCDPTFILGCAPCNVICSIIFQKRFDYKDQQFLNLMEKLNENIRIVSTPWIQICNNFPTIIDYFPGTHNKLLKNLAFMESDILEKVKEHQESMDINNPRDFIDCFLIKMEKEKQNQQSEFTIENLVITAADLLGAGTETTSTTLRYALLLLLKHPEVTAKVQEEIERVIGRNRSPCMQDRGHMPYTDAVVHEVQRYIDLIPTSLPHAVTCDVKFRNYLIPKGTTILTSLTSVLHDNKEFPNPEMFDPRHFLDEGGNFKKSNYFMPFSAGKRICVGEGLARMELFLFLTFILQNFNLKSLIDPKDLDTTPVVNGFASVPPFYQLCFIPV

Nc1ncnc2c1ncn2[C@@H]1O[C@@H](COP(=O)(O)OP(=O)(O)OP(=O)(O)OP(=O)(O)OC[C@@H]2O[C@@H](n3cnc4c(N)ncnc43)[C@@H](O)[C@H]2O)[C@H](O)[C@@H]1O
active: Potency [14] 12.6 µM
inactive: Potency [1] | activity change, negative = inhibition [2] -0.343% [at 38 µM] | activity, negative = inhibition ([3]; at 17.2 µM (top of the series) unless noted) 32% [at 38 µM] | Potency [4] > 46 µM | Potency [5] > 46 µM | Potency [6] | outcome [7] | Potency [8] | Potency [9] | Potency [10] | Potency [11] | Potency [12] | Potency [13] | outcome [15] | outcome [16]

COc1cc([C@H]2c3cc4c(cc3[C@@H](O)[C@@H]3COC(=O)[C@H]23)OCO4)cc(OC)c1OC
active: Potency [8] 6.31 µM
inactive: Potency [1] | activity change, negative = inhibition [2] -22.1% [at 38 µM] | activity, negative = inhibition ([3]; at 17.2 µM (top of the series)) 16.9% | activity, negative = inhibition ([3]; at 38 µM (top of the series)) -4.5% | Potency [6] | Potency [17] | Potency [18] | Potency [19] | Potency [11] | Potency [12] | outcome [20] | outcome [15] | outcome [16]
